Only some compounds are listed: those with a hit (about 3.5% of all), similar ones and a draw of the others.
BoNT A protease = BoNT/A light chain protease inhibitors, primary screen, biochemical, flow cytometry, MLPCN library; Botulinum neurotoxin type A light chain protease (Clostridium botulinum A str. ATCC 3502); multiplex microsphere protease substrate cleavage; inhibition, % at 10 µM; 360,000 compounds, 0.17% hits; AID 588499, 2011
Anthrax LF prot = Bacillus anthracis LF protease inhibitors, primary screen, biochemical, multiplex microsphere, MLPCN library; multiplex microsphere protease cleavage assay; inhibition, % at 10 µM; 360,000 compounds, 0.12% hits
Target sequence (P15917 whole entry, looked up): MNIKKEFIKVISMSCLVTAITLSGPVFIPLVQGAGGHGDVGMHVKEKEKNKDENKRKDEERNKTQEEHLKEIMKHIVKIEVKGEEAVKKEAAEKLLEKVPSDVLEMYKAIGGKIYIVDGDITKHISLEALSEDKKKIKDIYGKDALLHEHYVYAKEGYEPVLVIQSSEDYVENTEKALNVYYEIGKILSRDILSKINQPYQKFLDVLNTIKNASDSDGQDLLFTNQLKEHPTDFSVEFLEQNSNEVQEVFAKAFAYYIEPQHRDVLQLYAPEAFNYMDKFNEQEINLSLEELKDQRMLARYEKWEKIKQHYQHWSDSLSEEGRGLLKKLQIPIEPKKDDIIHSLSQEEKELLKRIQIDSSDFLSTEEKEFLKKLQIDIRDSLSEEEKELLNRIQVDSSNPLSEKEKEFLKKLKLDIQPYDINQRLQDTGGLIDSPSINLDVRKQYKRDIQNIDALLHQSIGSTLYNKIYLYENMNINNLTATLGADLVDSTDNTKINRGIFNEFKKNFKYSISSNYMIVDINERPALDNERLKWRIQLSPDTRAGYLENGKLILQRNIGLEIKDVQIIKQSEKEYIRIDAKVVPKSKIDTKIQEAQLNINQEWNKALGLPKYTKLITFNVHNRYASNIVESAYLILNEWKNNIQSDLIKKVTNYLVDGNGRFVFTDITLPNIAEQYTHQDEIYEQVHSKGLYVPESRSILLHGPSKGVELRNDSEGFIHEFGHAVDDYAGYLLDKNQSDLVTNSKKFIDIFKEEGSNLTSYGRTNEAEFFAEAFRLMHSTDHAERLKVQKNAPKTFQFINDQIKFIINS
BoNT-F LC inh = BoNT/F light chain protease inhibitors, primary screen, biochemical, flow cytometry, MLPCN library; Botulinum neurotoxin type F light chain protease (Clostridium botulinum); Multiplex microsphere protease cleavage assay; inhibition, % at 10 µM; 360,000 compounds, 0.22% hits; AID 588497, 2011; in the data active means inhibition above about 35%, passing the limit was not always enough; inconclusive means no clear call, values can overlap the other calls
Bead autofluor = flagged as autofluorescent in microsphere protease counterscreen | 360,000 compounds, 3.1% hits | compound autofluorescence counterscreen, microsphere flow cytometry; stronger effect = higher value | fluorescence intensity (concentration not given with the values) | AID 624483; in the data active means fluorescence intensity above about 16000; inconclusive means no clear call, values can overlap the other calls
Of the large screens only hits and unclear results are named; the others gave an inactive call; ! = not active in a repeat. Unless noted, no stated cut-off is given here; in the data, active means inhibition above about 30%; inconclusive means no clear call, values can overlap the other calls; inactive means below that.

O=C(Cc1csc(N2CCOCC2)n1)N/N=C/c1ccc(F)cc1	Bead autofluor 20712
Cc1cnc(C(=O)OCc2cc(=O)n3c(C)cccc3n2)cn1	none
CCc1ccc(C(=O)Nc2ccc3c(c2)n(C)c(=O)n3C)cc1	none
O=C(O)CCn1cc(C(=O)O)c(-c2ccccc2)n1	none
CCCn1c(SCC(=O)NCc2ccco2)nc2c1c(=O)n(C)c(=O)n2C	Bead autofluor 22819
CC1CCN(S(=O)(=O)c2ccc(NC(=O)Cn3nnc(-c4ccccc4)n3)cc2)CC1	Bead autofluor 19646
COc1ccc(-c2ccc(SCC(=O)Nc3cc(C)on3)nn2)cc1OC	Bead autofluor 25486
COc1cccc(CN2CC(C(=O)NCC3CCOCC3)CCC2=O)c1 (stereo not drawn)	none
CN1/C(=C/C(=S)NC(=O)C2(C)CC2(Cl)Cl)C(C)(C)c2ccccc21 (stereo not drawn)	none
COCCOC(=O)C1=C(C)Nc2nc(C)nn2C1c1ccc(F)cc1 (stereo not drawn)	BoNT A protease inconclusive, Bead autofluor 18889!
COc1cc(C2Nc3ccc4ncccc4c3C3=C2C(=O)CCC3)cc(OC)c1O (stereo not drawn)	none
Nc1cccc(-c2c[nH]c3ncc(-c4cccnc4)cc23)c1	none
Cc1cccn2c(=O)c(C=O)c(N3CC(C)OC(C)C3)nc12 (stereo not drawn)	none
CN(C)CCNC(=O)c1cc(Br)ccc1Cl	Bead autofluor 21132
CCn1ncc(C2=NOC(C(=O)Nc3cnn(C45CC6CC(CC(C6)C4)C5)c3)C2)c1C (stereo not drawn)	Bead autofluor 21886
Cc1ccc(S(=O)(=O)O/N=C2\CCCc3ccccc32)cc1	none
Cn1c(SCC(=O)c2ccccc2)nnc1-c1ccccn1	BoNT-F LC inh inconclusive
CCOC(=O)c1cccc(NC(=O)c2ccc(-n3cnnn3)cc2)c1	none
Cc1ccc(S(=O)(=O)NC(CC(C)C)C(=O)NCC(C)(C)N2CCOCC2)cc1 (stereo not drawn)	none
CCOC(=O)CNC(=O)c1sc2ncnc(N3CCc4ccccc4C3)c2c1C	Bead autofluor 19828
CCN(CC)c1ccc(NC(=S)NC(=O)c2ccco2)cc1	none
O=C(NCc1ccc(F)cc1)c1cc(S(=O)(=O)N2CCOCC2)ccc1F	BoNT A protease inconclusive, Bead autofluor 21187
CCOC(=O)c1sc(-c2ccc(Br)cc2)cc1N	Bead autofluor 18598
O=C(N/N=C/c1ccc(-c2ccc(S(=O)(=O)Nc3ncccn3)cc2)o1)c1cc2ccccc2cc1O	none
CC(/C=N/NC(=O)Cc1cccn1C)=C\c1ccco1	BoNT A protease inconclusive, Bead autofluor 22954
CC(=O)c1cccc(NC(=O)CSc2nnnn2C2CCCC2)c1	none
CCCCn1c(Nc2ccccc2)nc2ccccc21	Bead autofluor 16689
Cc1ccc(-c2cc(C(=O)Nc3c(C)n(C)n(-c4ccccc4)c3=O)[nH]n2)c(O)c1C	none
CN(C)C(=O)Cn1cnc2c(cnn2-c2ccc(F)cc2)c1=O	none
CSc1ccc(/C=N/n2c(C)cc(C)cc2=O)cc1	BoNT A protease inconclusive, Bead autofluor 23602
CCCCN(CCCC)S(=O)(=O)c1ccc2oc(C(=O)N3CCOCC3)c(C)c2c1	Bead autofluor 24116
Cc1nnc2c3ccccc3c(-c3cccc4ccccc34)nn12	BoNT A protease inconclusive, Bead autofluor 19934
CCC(C)Sc1nc(O)c(Cc2ccccc2)c(=O)[nH]1 (stereo not drawn)	none
CCOc1cc(C(=O)Nc2cc3c(cc2N2CCOCC2)n(C)c(=O)n3C)cc(OCC)c1OCC	none
CCOC(=O)N1CCN(C(=O)C2CC(c3cc(OC)ccc3OC)=NO2)CC1 (stereo not drawn)	BoNT A protease inconclusive, Bead autofluor 23965
CCN1CCCC1CNC(=O)c1cc2c(C)nc3ccccc3c2o1 (stereo not drawn)	Bead autofluor 17361
O=C(CNS(=O)(=O)c1ccccc1)Nc1ccc(C(F)(F)F)cc1	none
COc1cc2c(cc1OC)CN(S(=O)(=O)/C=C/c1ccccc1)CC2	BoNT-F LC inh 39.9
COc1ccc(C(=O)Nn2cnnc2)c(OC)c1	Bead autofluor 21828
CC1Oc2ccccc2N(CC(=O)N2CCCc3ccccc32)C1=O (stereo not drawn)	Bead autofluor 18633
Clc1ccccc1Nc1c2c(nc3ncnn13)CCC2	Bead autofluor 21040
O=C(NCc1ccc2c(c1)OCO2)Nc1ccc(F)cc1	none
Cc1sc2nc(CN3CCCC3)nc(N3CCN(S(=O)(=O)c4cccs4)CC3)c2c1C	BoNT A protease inconclusive, Bead autofluor 24350
CC1=CC(c2ccccc2)n2nc(NS(=O)(=O)c3ccc(C)cc3)nc2N1 (stereo not drawn)	none
CC(C)(C)c1ccc(/C=C(\C#N)C(=O)Nc2ccccn2)cc1	none
COc1ccc(S(=O)(=O)N(CC(=O)NC(C)C)Cc2ccccc2)cc1	none
Cc1onc(-c2ccccc2Cl)c1C(=O)O/N=C(\N)c1cccc([N+](=O)[O-])c1	none
COC(=O)c1ccc2c(=O)[nH]c(COC(=O)c3cccc(S(=O)(=O)N4CCOCC4)c3)nc2c1	none
CN(C)c1ccc(NC(=O)c2ccc3nsnc3c2)cc1	BoNT A protease inconclusive, Bead autofluor 22463
CC(C)C(CCNC(=O)CC(Cc1ccccc1)c1ccco1)c1ccco1 (stereo not drawn)	Bead autofluor 17138
Cc1ccc(NC(=O)NC2CCCCC2)cc1Cl	Bead autofluor 21618
COc1ccccc1N1CCN(/N=C/c2cc(OC)c(O)c(OC)c2)CC1	none
Cn1cnnc1SCC(=O)NCCc1ccccc1	Bead autofluor 23752
CCC(C)(C)C(=O)Nc1nnc(CCc2ccccc2)s1	BoNT-F LC inh 36
Nc1nnc(Cc2c[nH]c3ccccc23)s1	Bead autofluor 23973
O=C(CCN1CCOCC1)c1ccccc1	none
CC(=O)Nc1ccc(/C=C(\C#N)C(N)=O)cc1	Anthrax LF prot inconclusive, BoNT-F LC inh 35
C/C(=C\C(=O)Nc1nccs1)c1ccccc1	BoNT A protease inconclusive, Bead autofluor 17209
Cc1cc(C(=O)CSc2nc3ccccc3[nH]2)c(C)n1CC1CCCO1 (stereo not drawn)	Bead autofluor 17964
CC(C)CC(=O)CC1(O)C(=O)Nc2ccccc21 (stereo not drawn)	none
CCn1ncc(C2=NOC(C(=O)N3CCC(C(N)=O)CC3)C2)c1C (stereo not drawn)	BoNT A protease inconclusive, Bead autofluor 21518
CC(=O)c1c(C)nc(C)nc1NC(=O)Cc1ccccc1	none
O=C(CNC1CCCCCC1)Nc1ccccc1N1CCCCC1	none
COc1ccc(N(CC(=O)NCC2CCCO2)S(=O)(=O)c2c(C)noc2C)cc1 (stereo not drawn)	BoNT A protease inconclusive, Bead autofluor 23408
O=C(COC(=O)CCC1CCCC1)Nc1ccc(Cl)cn1	Bead autofluor 17161
O=c1[nH]c(=O)n(Cc2ccco2)c(O)c1C=NCc1ccc2c(c1)OCO2	Bead autofluor 22050
Cc1nn(-c2ccccc2)c(C)c1/C=N/NC(=O)c1cc(-c2ccc(Br)s2)[nH]n1	Bead autofluor 21752

Bioassay records from PubChem.
